# Measurements as given in PubChem BioAssay (NCI).
# Compounds without any hit were thinned out: in the full panel of roughly 79,000, 15% have a hit. Unmarked numbers belong to inactive results. Active and inactive are the calls of the source. Rule as the data show it: active = growth inhibition above about 70%; inactive = the rest.
# Experiments:
# [1] = NCI Yeast Anticancer Drug Screen. Data for the rad50 strain (AID 155);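 also: 0% = growth of vehicle-only cultures of the same strain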; details: S. cerevisiae rad50 strain growth inhibition, hits give high values
# Outline: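 DNA repair mutant yeast, compound exposure, growth read-out; inhibition is taken relative to vehicle.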
# [2] = NCI Yeast Anticancer Drug Screen. Data for the mec2-1 strain (AID 157); details: S. cerevisiae mec2-1 strain, hits give high values
# Outline: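 Test agents were screened against the mec2-1 yeast strain, with defined DNA repair or cell cycle alteration. Growth was scored as inhibition against vehicle-only controls.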
# [3] = NCI Yeast Anticancer Drug Screen. Data for the sgs1 mgt1 strain (AID 161);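 also: 0% = growth of cultures given vehicle only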; details: S. cerevisiae sgs1 mgt1 strain, hits give high values
# Outline: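 Genetically altered yeast, compound exposure, growth inhibition relative to vehicle.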
# [4] = NCI Yeast Anticancer Drug Screen. Data for the cln2 rad14 strain (AID 165);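 also: 0% = growth equal to vehicle treated cultures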; details: S. cerevisiae cln2 rad14 strain, hits give high values
# Outline: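 Growth of compound-exposed yeast (cln2 rad14 genotype) measured and expressed as inhibition relative to vehicle.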
# [5] = NCI Yeast Anticancer Drug Screen. Data for the bub3 strain (AID 167); details: S. cerevisiae bub3 mutant strain, hits give high values
# Outline: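 In this screen, a yeast mutant lacking normal mitotic checkpoint function is challenged with compound. Relative growth versus vehicle gives the inhibition value.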
# [6] = NCI Yeast Anticancer Drug Screen. Data for the mlh1 rad18 strain (AID 175); details: S. cerevisiae mlh1 rad18 strain growth inhibition, hits give high values
# Outline: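 In this whole-cell yeast screen, a strain with altered DNA damage repair is challenged with compound, and its growth is measured against matched vehicle-treated controls.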
# [7] = at 5.0 µM (retest, dose inferred, filed as 0.5)
# [8] = at 50.0 µM (retest, dose inferred, filed as 5.0)
Structure (SMILES),"growth inhibition [1, 7]","growth inhibition [1, 8]",growth inhibition ([1]; at 50.0 µM),"growth inhibition [2, 7]","growth inhibition [2, 8]",growth inhibition ([2]; at 50.0 µM),"growth inhibition [3, 7]","growth inhibition [3, 8]",growth inhibition ([3]; at 50.0 µM),"growth inhibition [4, 7]","growth inhibition [4, 8]",growth inhibition ([4]; at 50.0 µM),"growth inhibition [5, 7]","growth inhibition [5, 8]",growth inhibition ([5]; at 50.0 µM),"growth inhibition [6, 7]","growth inhibition [6, 8]",growth inhibition ([6]; at 50.0 µM)
O=C(Nc1nc2ccc([N+](=O)[O-])cc2s1)C(=O)C(C1OC(=O)c2ccccc21)[N+](=O)[O-] (configuration not stated),8%,8%,88.7% (active),-7%,-7%,87% (active),9%,9%,88.9% (active),13%,13%,67.6%,4%,4%,84% (active),0%,0%,76% (active)
O=C(O)c1c(Br)c(Br)c(Br)c(Br)c1-c1c2ccc(=O)cc-2oc2cc(O)ccc12,94% (active),93% (active),84.1% (active),95% (active),96% (active),88.7% (active),87% (active),96% (active),87.1% (active),88% (active),95% (active),87.8% (active),91% (active),95% (active),85.8% (active),94% (active),92% (active),83.5% (active)
O=c1oc(-c2cccc(C(Cl)Cl)c2)ns1,7%,99% (active),98.2% (active),5%,100% (active),99.1% (active),12%,100% (active),99.2% (active),2%,99% (active),69%,3%,99% (active),97.7% (active),13%,99% (active),99.1% (active)
O/N=C1/CC2CCCc3ccc4cccc1c4c32 (configuration not stated),-18%,-10%,60.2%,-18%,-3%,22.4%,-18%,15%,22.9%,-24%,-20%,12.2%,-12%,25%,81.8% (active),-26%,3%,-4%
CCCCCCCCCCC(C(=O)OCCCC)P(=O)(OCCCC)OCCCC (configuration not stated),11%,95% (active),36.4%,9%,95% (active),73.2% (active),8%,86% (active),30.8%,13%,96% (active),81.2% (active),4%,95% (active),21.1%,6%,94% (active),59.3%
Fc1cccc2c1cc1ccc3cccc4ccc2c1c34,-1%,-11%,89.2% (active),0%,-6%,40.4%,-5%,-14%,83.5% (active),-3%,-4%,61.7%,0%,-6%,87.5% (active),-5%,-6%,91.2% (active)
N#CCc1ccc2c(c1)Sc1ccccc1O2,-159%,-54%,90.5% (active),-49%,-26%,31.8%,-58%,-13%,53%,-57%,-35%,-5.85%,-62%,-33%,50.2%,-122%,-45%,73.8% (active)
CCC(=O)OC1=C(Cl)C(=O)c2ccccc2C1=O,2%,98% (active),71.8% (active),4%,99% (active),27.2%,9%,99% (active),63.8%,2%,98% (active),0.15%,6%,99% (active),34.5%,14%,98% (active),55.4%
CC(C)(C)c1cc(C2c3cc4c(cc3OC(O)(CO)C2C(=O)O)OCO4)cc(C(C)(C)C)c1O (configuration not stated) (tested in a mixture with another compound),-23%,39%,49.9%,-6%,61%,50.1%,-20%,50%,37%,5%,68%,72.1% (active),-10%,63%,55%,11%,73% (active),52.6%
COc1ccc2nc3c([N+](=O)[O-])ccc(NCCCN(C)C)c3c(N)c2c1,6%,86% (active),90.3% (active),9%,70% (active),85.7% (active),24%,75% (active),92.5% (active),16%,50%,34.5%,-22%,85% (active),44.5%,-14%,95% (active),88.6% (active)
CCc1cccc(C)c1NC(=O)C(=O)C(C#N)c1ccc(C)cc1 (configuration not stated),-3%,27%,28.5%,0%,5%,13.2%,-25%,-1%,17.9%,8%,18%,13.7%,-4%,39%,16.1%,13%,24%,23.9%
CN(C(=O)c1cccs1)C(=S)N1CCN(c2ccccc2)CC1,-26%,66%,79.8% (active),6%,68%,67%,-2%,70% (active),84.8% (active),-8%,56%,49.9%,-14%,83% (active),61.3%,-18%,90% (active),67.2%
CCCCCCCCCCCCCC(N)c1ccc(C)cc1 (configuration not stated),60%,97% (active),99% (active),0%,98% (active),99.2% (active),99% (active),98% (active),99.5% (active),3%,97% (active),97.7% (active),13%,97% (active),98.5% (active),33%,97% (active),98.3% (active)
CCC[CH2][Sn]([Cl])([CH2]CCC)[S]/C(C#N)=N/N=C/c1ccc(N(C)C)cc1,97% (active),98% (active),98.2% (active),97% (active),98% (active),98.8% (active),97% (active),98% (active),98.8% (active),99% (active),98% (active),97.9% (active),97% (active),98% (active),98.8% (active),98% (active),97% (active),98.7% (active)
CN(CCC1CCCCC1)CCC1CCCCC1,21%,89% (active),97.9% (active),9%,72% (active),80.3% (active),35%,97% (active),97.2% (active),14%,73% (active),77.6% (active),30%,97% (active),96.5% (active),11%,89% (active),93.6% (active)
CCCC(O)CNCc1ccc(N(C)C)cc1 (configuration not stated),-2%,7%,30.1%,-3%,6%,-4.1%,-3%,-29%,75.6% (active),6%,3%,63.9%,-1%,5%,46.7%,-17%,16%,41.8%
Cc1ccc(SC2C(=O)C3(C)CCC2C3(C)C)cc1 (configuration not stated),-1%,32%,64.2%,-1%,27%,28.8%,-2%,44%,72.2% (active),-1%,1%,-21.7%,2%,28%,37.5%,0%,52%,82% (active)
Cc1noc(NS(=O)(=O)c2ccc(NC(=S)/N=C/c3c(O)[nH]c(=O)[nH]c3=O)cc2)c1C,-1%,-5%,16.1%,-18%,-11%,9.75%,-8%,-5%,16.5%,-24%,-19%,44.8%,4%,10%,6.05%,7%,-2%,15.8%
Cc1ccc2nn(-c3ccc(O)cc3)nc2c1,11%,45%,50.3%,16%,42%,22.6%,7%,38%,27%,6%,39%,29.3%,28%,69%,74.5% (active),12%,50%,74.2% (active)
